Test results reported in PubChem BioAssay (NCI).
The panel holds about 83,000 compounds, 20% with a hit somewhere; the sample as a whole holds those more often.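 A percent growth of 40 corresponds to 60% growth inhibition; 0 means no net growth; -100 means all cells died. Active threshold: below 10.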 Calls of active or inactive are those of the source.

Tests used:
Experiment in all cases: NCI-60 one-dose screen, 48 h (100 = growth as untreated, 0 = no growth, -100 = all killed)
Details in all cases: 10 µM unless noted
SR leukemia = test system: SR leukemia
RPMI-8226 leukemia = test system: RPMI-8226 leukemia
OVCAR-8 ovarian = test system: OVCAR-8 ovarian
OVCAR-5 ovarian = test system: OVCAR-5 ovarian
OVCAR-4 ovarian = test system: OVCAR-4 ovarian
SK-OV-3 ovarian = test system: SK-OV-3 ovarian
IGROV1 ovarian = test system: IGROV1 ovarian
OVCAR-3 ovarian = test system: OVCAR-3 ovarian
HS 578T breast = test system: HS 578T breast
NCI/ADR-RES ovarian = test system: NCI/ADR-RES ovarian
T-47D breast = test system: T-47D breast
BT-549 breast = test system: BT-549 breast
MDA-MB-435 melanoma = test system: MDA-MB-435 melanoma
SW-620 colon = test system: SW-620 colon
MCF7 breast = test system: MCF7 breast
HCT-116 colon = test system: HCT-116 colon
HCC-2998 colon = test system: HCC-2998 colon
KM12 colon = test system: KM12 colon

Measured: growth

CCN(CC)CCN1C(=O)c2c(c(C)c3c(oc4cc(OC)ccc43)c2C)C1=O
inactive: SR leukemia 29.3% | RPMI-8226 leukemia 88.1% | OVCAR-8 ovarian 90.6% | OVCAR-5 ovarian 94.2% | OVCAR-4 ovarian 73.8% | SK-OV-3 ovarian 115% | IGROV1 ovarian 42.2% | OVCAR-3 ovarian 112% | HS 578T breast 118% | NCI/ADR-RES ovarian 86.2% | T-47D breast 104% | BT-549 breast 98.2% | MDA-MB-435 melanoma 95.6% | SW-620 colon 96.3% | HCT-116 colon 94.1% | HCC-2998 colon 103% | KM12 colon 102%
active: MCF7 breast -8.69%

O=C(Nc1ncc(Cc2ccc(Cl)cc2)s1)C1=NCCCCN1
inactive: SR leukemia 106% | RPMI-8226 leukemia 97% | OVCAR-8 ovarian 106% | OVCAR-5 ovarian 105% | OVCAR-4 ovarian 105% | SK-OV-3 ovarian 106% | IGROV1 ovarian 107% | OVCAR-3 ovarian 110% | HS 578T breast 109% | NCI/ADR-RES ovarian 106% | T-47D breast 92.5% | BT-549 breast 104% | MDA-MB-435 melanoma 101% | SW-620 colon 103% | MCF7 breast 89.1% | HCT-116 colon 100% | HCC-2998 colon 118% | KM12 colon 103%

O=C(CN1C(=O)NC2NC(=O)NC21)N/N=C/c1cccc([N+](=O)[O-])c1 (configuration not stated)
inactive: SR leukemia 110% | RPMI-8226 leukemia 110% | OVCAR-8 ovarian 111% | OVCAR-5 ovarian 105% | OVCAR-4 ovarian 105% | SK-OV-3 ovarian 108% | IGROV1 ovarian 103% | OVCAR-3 ovarian 108% | HS 578T breast 107% | NCI/ADR-RES ovarian 101% | T-47D breast 107% | BT-549 breast 102% | MDA-MB-435 melanoma 98.1% | SW-620 colon 105% | MCF7 breast 91.8% | HCT-116 colon 116% | HCC-2998 colon 118% | KM12 colon 104%

COc1cc(/C=C/c2cc(/C=C/c3ccc(O)c(OC)c3)n(C(=O)Nc3ccc(C)cc3C)n2)ccc1O
active: SR leukemia -2.07% | RPMI-8226 leukemia -16.7% | OVCAR-8 ovarian -34.7% | OVCAR-5 ovarian -4.24% | OVCAR-4 ovarian 7.87% | SK-OV-3 ovarian -63.6% | IGROV1 ovarian -1.75% | OVCAR-3 ovarian -37.3% | HS 578T breast -15% | NCI/ADR-RES ovarian 7.64% | T-47D breast -22.5% | BT-549 breast -33.8% | MDA-MB-435 melanoma -40.9% | SW-620 colon -10.9% | MCF7 breast -3.78% | HCT-116 colon 1.48% | HCC-2998 colon 4.28% | KM12 colon -9.35%

COc1cc2c(c(OC)c1OC)C(=O)CC(c1cccc(C(=O)Nc3ccc(Br)cc3)c1)O2 (configuration not stated)
inactive: SR leukemia 22.2% | RPMI-8226 leukemia 14.6% | OVCAR-8 ovarian 47.1% | OVCAR-5 ovarian 89.4% | OVCAR-4 ovarian 45.6% | SK-OV-3 ovarian 76.2% | IGROV1 ovarian 67.4% | OVCAR-3 ovarian 65% | HS 578T breast 91.4% | NCI/ADR-RES ovarian 36.1% | T-47D breast 20.3% | BT-549 breast 34% | MDA-MB-435 melanoma 30.3% | SW-620 colon 85.8% | MCF7 breast 42.9% | HCT-116 colon 46.6% | HCC-2998 colon 92.1% | KM12 colon 62.9%

C#CCOc1ccc(C2=NN(C)C3N=C(Cl)c4ncn(C)c4N23)cc1OCC#C (configuration not stated)
inactive: SR leukemia 91% | RPMI-8226 leukemia 92.4% | OVCAR-8 ovarian 93.1% | OVCAR-5 ovarian 82.6% | OVCAR-4 ovarian 102% | SK-OV-3 ovarian 101% | IGROV1 ovarian 102% | OVCAR-3 ovarian 118% | HS 578T breast 99.9% | NCI/ADR-RES ovarian 88.4% | T-47D breast 77.4% | BT-549 breast 99.6% | MDA-MB-435 melanoma 108% | SW-620 colon 93.6% | MCF7 breast 98.5% | HCT-116 colon 93.3% | HCC-2998 colon 104% | KM12 colon 102%

O=CN1N=C(c2cccc(Nc3ccncc3)c2)CC1c1ccc2c(c1)OCO2 (configuration not stated)
inactive: SR leukemia 82.1% | RPMI-8226 leukemia 80% | OVCAR-8 ovarian 91.3% | OVCAR-5 ovarian 98.5% | OVCAR-4 ovarian 82.7% | SK-OV-3 ovarian 78.6% | IGROV1 ovarian 102% | OVCAR-3 ovarian 99.6% | HS 578T breast 94.2% | NCI/ADR-RES ovarian 101% | T-47D breast 79.1% | BT-549 breast 106% | MDA-MB-435 melanoma 92.1% | SW-620 colon 102% | MCF7 breast 81.7% | HCT-116 colon 83.1% | HCC-2998 colon 98.5% | KM12 colon 98.4%

CC(=O)OCCOc1cc(Cl)c(Cl)cc1Cl
inactive: SR leukemia 97.2% | RPMI-8226 leukemia 93.3% | OVCAR-8 ovarian 103% | OVCAR-5 ovarian 90.6% | OVCAR-4 ovarian 108% | SK-OV-3 ovarian 107% | IGROV1 ovarian 130% | OVCAR-3 ovarian 118% | HS 578T breast 103% | NCI/ADR-RES ovarian 105% | T-47D breast 101% | BT-549 breast 91.7% | MDA-MB-435 melanoma 106% | SW-620 colon 104% | MCF7 breast 104% | HCT-116 colon 102% | HCC-2998 colon 97.9% | KM12 colon 103%

O=C(O)c1cc2ccccc2s1
inactive: SR leukemia 104% | RPMI-8226 leukemia 105% | OVCAR-8 ovarian 102% | OVCAR-5 ovarian 103% | OVCAR-4 ovarian 113% | SK-OV-3 ovarian 103% | IGROV1 ovarian 106% | OVCAR-3 ovarian 120% | HS 578T breast 99.3% | NCI/ADR-RES ovarian 108% | T-47D breast 91.9% | BT-549 breast 108% | MDA-MB-435 melanoma 104% | SW-620 colon 103% | MCF7 breast 111% | HCT-116 colon 105% | HCC-2998 colon 107% | KM12 colon 108%
